The structures appear in SMILES notation. The campaign covered roughly 48,000 compounds. About 13,000 (27%) showed an effect of 50% or more. Some of the results follow.

For this assay, the system named is Wolbachia pipientis. Nature of the assay: Anti-Wolbachia Cell-Based Screen. In kind it is functional. On the set-up: scale not given: in the data most compounds retested in dose-response had high values. Particulars: 5 µM.
As to `NCC1(c2cccc(C(F)(F)F)c2)CCCC1`, the “Percent Effect” value was -13.69%. For `CN(C)C(=O)N1CCC2(C1)CN(c1cccnc1)C(=O)CN2C` (stereo not drawn), the “Percent Effect” value is on record as 109.4%. For `O=C(N1CCCC1)N1C[C@H]2CC[C@@H]1CN(Cc1ccncc1)C2`, the “Percent Effect” value is 3.012%. To `O=S(=O)(NC[C@H]1C[C@@H]2CCN1C[C@@H]2CN1CCCCC1)c1ccccc1` belongs -3.393%; to `Cc1ccc2c(c1)C(NC(C)C)CC21CCNCC1.Cl` (stereo not drawn), -5.487%.

On to `CC(C)OCCNC1(c2ccc(F)cc2)CCOCC1`, for which the “Percent Effect” value is reported as 3.648%.

On to `O=C(CN1CCN(C(=O)Cc2ccc3c(c2)OCCO3)CC1)NC1CC1`, for which the “Percent Effect” value turned out to be 5.479%. To `O=C(O)C(F)(F)F.O=C(O)C(F)(F)F.O=C(O)C(F)(F)F.c1cncc(CN2CCN3C[C@H](Oc4cncnc4)C[C@H]3C2)c1` belongs 97.08%; to `Cn1cnc(S(=O)(=O)N2CC3(CCN(Cc4ccncc4)C3)C2)c1.O=C(O)C(F)(F)F.O=C(O)C(F)(F)F.O=C(O)C(F)(F)F`, 100.9%. Consider `NC1(c2nc(-c3cccs3)cc(=O)[nH]2)CCCCC1`, for which the “Percent Effect” value came to -5.956%. For `COc1ccc(CNC(C)Cn2cccn2)cc1OC` (stereo not drawn), the “Percent Effect” value came out at 104.4%.

`CO[C@@H]1CCN(S(=O)(=O)N(C)C)[C@@H]2CN(Cc3cccnc3)C[C@@H]21.O=C(O)C(F)(F)F.O=C(O)C(F)(F)F`: the “Percent Effect” value is -16.98%. With `CCN1C(=O)C2(CCN(CCN(C)C)CC2)c2ccccc21.O=C(O)C(F)(F)F.O=C(O)C(F)(F)F`, the “Percent Effect” value is reported as 97.23%. With `COc1ccc(CCNCc2ccco2)cc1OC`, the “Percent Effect” value is -22.25%. In the case of `Cn1nc(-c2cccs2)cc1[C@H]1CN2CC[C@H]1C[C@@H]2CN`, the “Percent Effect” value was -6.528%. As for `CN1CCCC(Cc2cncc(Br)c2)CC1` (stereo not drawn), the “Percent Effect” value is listed as -8.172%. Regarding `COCCNC(=O)[C@H]1CN2CCC1C[C@@H]2Cn1cc(C(C)(C)C)nn1` (stereo partly drawn), the “Percent Effect” value was -20.26%. As for `O=C(Cc1ccsc1)N1CCN(CCOc2ccccc2)CC1`, the “Percent Effect” value is listed as -6.082%.

As for `Cl.O=C(NCC(F)(F)F)C1=NOC2(CCCNC2)C1` (stereo not drawn), the “Percent Effect” value is listed as 8.664%. For `CCc1nnc(CN(C)C(=O)CN2CC(c3ccccc3)CC2=O)o1` (stereo not drawn), the “Percent Effect” value is 5.104%. With `O=C(c1ccc(F)c(F)c1)N1C[C@H]2CNC[C@H]2C1`, the “Percent Effect” value came out at -36.88%.

Take `CN1CCOC(CN(C(=O)CN2CCCC2=O)c2nccs2)C1` (stereo not drawn): the “Percent Effect” value came to 101.5%. In the case of `CC(C)NC(=O)N1CCOC2(CCNCC2)C1`, the “Percent Effect” value is -2.285%. To `O=C(O)C(F)(F)F.c1cnc(N2CCC3(CCN(CC4CCOC4)C3)CC2)nc1` (stereo not drawn) belongs -13.35%; to `COCC(=O)N1C[C@@H]2OCCN(Cc3c(C)noc3C)[C@@H]2C1`, -12.28%. Under `CC(C)CCN1CCC2(CNS(=O)(=O)c3cccnc3O2)C1` (stereo not drawn) stands 113.8%; under `Cc1n[nH]c(C)c1CC(=O)N1CCCN(C)C2(CCN(C)CC2)C1`, 0.449%. Regarding `COCCN1CCN(S(C)(=O)=O)Cc2cccnc21`, the “Percent Effect” value amounted to 94.34%.

Take `Cc1cccnc1CC(C)N(C)Cc1cccs1` (stereo not drawn): the “Percent Effect” value was -8.458%. In the case of `Cn1cc(CN2C[C@@H]3[C@@H](C2)OCC(=O)N3Cc2ccncc2)cn1`, the “Percent Effect” value is reported as -7.726%. For the compound `CCOC(=O)N1CCC2(CCNC2)C1.Cl` (stereo not drawn), the “Percent Effect” value was -20.05%.

For `CN1CCC2(COCc3cnc(N4CCOCC4)nc32)C1.O=C(O)C(F)(F)F` (stereo not drawn), the “Percent Effect” value was -0.9764%. `CC(C)c1nccc([C@H]2C[C@@H]3CCN(Cc4ccoc4)C[C@H]3O2)n1`: the “Percent Effect” value is listed as -1.768%. `CCc1noc(CN(C)CCC(=O)Nc2ccc(C#N)c(Cl)c2)n1`: the “Percent Effect” value is 4.268%. To `CN(CCOCC1CC1)C(=O)Nc1ccc(C#N)c(Cl)c1` belongs 80.92%. For `N#Cc1ccc(NC2CCN(c3ncccn3)CC2)cc1Cl`, the “Percent Effect” value is listed as -9.238%. Under `CN(C)C(=O)[C@@H]1CC[C@@H]2[C@@H](CCN2Cc2ccccn2)O1.O=C(O)C(F)(F)F.O=C(O)C(F)(F)F` stands -15.27%; under `CC(C)N1CC[C@@H]2OC[C@H](C(=O)Nc3cccnc3)C[C@@H]2C1.O=C(O)C(F)(F)F.O=C(O)C(F)(F)F`, 84.8%; under `O=C(Nc1cccnc1)[C@@H]1C[C@H]2OCC[C@H]2N(Cc2ccsc2)C1.O=C(O)C(F)(F)F.O=C(O)C(F)(F)F`, -12.16%. For the compound `O=C(Nc1cccnc1)[C@H]1C[C@@H]2CCN(Cc3nccs3)C[C@@H]2O1.O=C(O)C(F)(F)F.O=C(O)C(F)(F)F`, the “Percent Effect” value came out at 21.14%. Under `CN(Cc1ccccn1)C1CCC[C@@H]2CN(CC3CC3)C[C@H]12.O=C(O)C(F)(F)F.O=C(O)C(F)(F)F` (stereo partly drawn) stands -32.78%. For `O=C(Nc1cccnc1)[C@H]1COC[C@H]2CN(C3CCCC3)C[C@H]21.O=C(O)C(F)(F)F.O=C(O)C(F)(F)F`, the “Percent Effect” value was found to be 10.99%. In the case of `CCCN1CC[C@@H]2OC[C@H](C(=O)Nc3cccnc3)C[C@@H]2C1.O=C(O)C(F)(F)F.O=C(O)C(F)(F)F`, the “Percent Effect” value was 103.7%. For `O=C(Nc1cccnc1)[C@H]1CN(C2CCCC2)C[C@H]2OCC[C@@H]12.O=C(O)C(F)(F)F.O=C(O)C(F)(F)F`, the “Percent Effect” value was 2.861%. Consider `O=C(Nc1cccnc1)[C@H]1CO[C@H]2CCNC[C@H]2C1.O=C(O)C(F)(F)F.O=C(O)C(F)(F)F`, for which the “Percent Effect” value is 99.23%. Take `Cc1ccc(C(=O)N2C[C@@H]3CCN(C(C)C)C[C@@H]3C2)cn1.O=C(O)C(F)(F)F`: the “Percent Effect” value is -22.14%.

As for `CN1CC[C@@H]2OC[C@H](C(=O)N(C)Cc3ccccn3)C[C@@H]2C1.O=C(O)C(F)(F)F.O=C(O)C(F)(F)F`, the “Percent Effect” value is 91.38%. Under `CCOCCN1C[C@H](C(=O)Nc2cccnc2)[C@@H]2CCO[C@@H]2C1.O=C(O)C(F)(F)F.O=C(O)C(F)(F)F` stands 4.673%.

For the origin of these results see ChEMBL document CHEMBL3988442, “University of Dundee, Small-Polar-MMV Screening Library” (2021).
